In the supplement of paper PMC10498489:
Screen size: about 2,300 compounds; about 330 (14%) showed activity.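 How the source made its calls: active = median modified Z-score above 1.96; inactive = 1.96 or below.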 Not all results are given here.

Test system: HepG2 Srxn1-GFP reporter cells (+30 nM CDDO-Me)
Assay: Srxn1-GFP intensity median modified Z-score relative to plate median; higher = stronger NRF2 / oxidative stress reporter activation, active = hit call of the paper
Details: 10 µM; exposure time: 24h
Summary of the method: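 Each value is the replicate median of a per-plate modified Z-score for GFP intensity in HepG2 Srxn1-GFP BAC reporter cells. The cells (20,000 per well, 96-well plates, three replicate plates) received compound at 10 μM together with an NRF2 activator at 30 nM for 24 h, in ≤0.1% DMSO. Cytoplasmic GFP was quantified per cell from confocal images of formaldehyde-fixed, Hoechst-stained cells, leaving out images with fewer than 100 cells, and scaling used 1.4826 × median absolute deviation.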

| Structure (SMILES) | Srxn1-GFP intensity median modified Z-score |
| --- | --- |
| COC1CC2CCC(C)C(O)(O2)C(=O)C(=O)N2CCCCC2C(=O)OC(C(C)CC2CCC(O)C(OC)C2)CC(=O)/C(C)=C/C(C)C(O)C(OC)C(=O)C(C)CC(C)/C=C/C=C/C=C/1C (configuration not stated) [euspeclibcmpd645] | 2.8 (active) |
| CC(C)(O)[C@@H]1CC[C@](C)([C@H]2[C@@H](O)C[C@@]3(C)C4C[C@H](O[C@@H]5O[C@H](CO)[C@@H](O)[C@H](O)[C@H]5O)C5C(C)(C)[C@@H](O[C@@H]6OC[C@@H](O)[C@H](O)[C@H]6O)CC[C@@]56C[C@@]46CC[C@]23C)O1 (some centres not stated) [euspeclibcmpd1691] | -0.304 (inactive) |
| CC(=O)C1CCC2C3CC=C4CC(=O)CC[C@]4(C)C3CC[C@]12C (some centres not stated) [euspeclibcmpd251] | 2.27 (active) |
| COc1cc(C(=O)O)cc(OC)c1O | 1.18 (inactive) |
| CC(=O)OC1CC(OC(C)=O)C2(C)C(CC(OC(C)=O)C3(C)C2CCC2(C)C(c4ccoc4)OC(=O)C4OC423)C1(C)C (configuration not stated) [euspeclibcmpd1940] | 0.483 (inactive) |
| CC1=C2CC(=O)C=C[C@]2(C)C2C(C1)C1CC[C@](O)(C(=O)COC(=O)CCC(=O)O)[C@@]1(C)C[C@@H]2O (some centres not stated) [euspeclibcmpd2224] | -0.845 (inactive) |
| COc1ccc(C(=O)CC(=O)O)c2c1C=CC(C)(C)O2 [euspeclibcmpd1976] | -0.441 (inactive) |
| COc1cc(O)c2c(c1)C(=O)c1cc(C)cc(O)c1C2=O [euspeclibcmpd1472] | 0.0189 (inactive) |
| CC12CCC3c4ccc(O)cc4CCC3C1C[C@H](O)[C@@H]2O (some centres not stated) [euspeclibcmpd2315] | -0.0343 (inactive) |
| N#Cc1ccc(C(c2ccc(C#N)cc2)n2cncn2)cc1 [euspeclibcmpd693] | -0.19 (inactive) |
| CC(C)C1CCC(C(=O)NC(Cc2ccccc2)C(=O)O)CC1 (configuration not stated) [euspeclibcmpd675] | -0.338 (inactive) |
| CC(=O)OCC(=O)C1CCC2C3CC=C4C[C@@H](O)CC[C@]4(C)C3CC[C@]12C (some centres not stated) [euspeclibcmpd1443] | 0.217 (inactive) |
| COc1cc(C(=O)O)cc(OC)c1O [euspeclibcmpd1648] | 0.178 (inactive) |
| Cc1cc(=NS(=O)(=O)c2ccc(N)cc2)[nH]o1 [euspeclibcmpd278] | -0.427 (inactive) |
| O=C(O[C@@H]1Cc2c(O)cc(O)cc2OC1c1cc(=O)c(O)c2c(O)c(O)cc(C3Oc4cc(O)cc(O)c4C[C@H]3O)c2c1)c1cc(O)c(O)c(O)c1 (stereo partly drawn) [euspeclibcmpd1583] | -0.77 (inactive) |
| C=C1CC[C@H](O)C/C1=C/C=C1\CCCC2(C)C1CCC2C(C)CCCC(C)C (stereo partly drawn) [euspeclibcmpd353] | 2.95 (active) |

| Structure (SMILES) | Srxn1-GFP intensity median modified Z-score |
| --- | --- |
| CC1(C)C(C(=O)O)N2C(=O)C[C@H]2S1(=O)=O (some centres not stated) [euspeclibcmpd473] | -0.4 (inactive) |
| CCOC(=O)NN=c1[nH]ncc2ccccc12 [euspeclibcmpd1066] | 0.23 (inactive) |
| CC(=O)OCC(=O)[C@@]12N=C(C)O[C@@H]1CC1C3CC=C4CC(=O)C=C[C@]4(C)C3[C@@H](O)C[C@@]12C (some centres not stated) [euspeclibcmpd781] | -0.377 (inactive) |
| CC(=O)C12OC(C)(c3ccccc3)OC1CC1C3CC=C4CC(=O)CCC4(C)C3CCC12C (configuration not stated) [euspeclibcmpd1961] | 5.88 (active) |
| CCOC(=O)CCC(=O)O[C@H]1[C@H](O[C@@H]2[C@@H](C)[C@H](O[C@H]3C[C@@](C)(OC)[C@@H](O)[C@H](C)O3)C(C)C(=O)O[C@H](CC)[C@@](C)(O)[C@H](O)C(C)C(=O)C(C)C[C@@]2(C)O)O[C@H](C)C[C@@H]1N(C)C (some centres not stated) [euspeclibcmpd114] | 0.427 (inactive) |
| N[C@@H]1[C@@H](O)[C@H](O)[C@@H](CO)O[C@H]1O [euspeclibcmpd140] | 0.0216 (inactive) |
| Cc1n[nH]c(=NS(=O)(=O)c2ccc(N)cc2)s1 [euspeclibcmpd277] | -0.64 (inactive) |
| COc1cc2c(cc1OC)C1(O)C(=O)c3ccc(O)c(C(=O)O)c3OC1CO2 (configuration not stated) [euspeclibcmpd1511] | -0.131 (inactive) |
| CO[C@H]1CC(O[C@@H]2/C(C)=C/C[C@@H]3C[C@@H](C[C@]4(C=C[C@H](C)[C@@H](C5CCCCC5)O4)O3)OC(=O)C3=CC(C)[C@@H](O)[C@H]4OC/C(=C\C=C\[C@@H]2C)[C@@]34O)O[C@@H](C)C1O[C@H]1C[C@H](OC)[C@@H](O)[C@H](C)O1 (some centres not stated) [euspeclibcmpd131] | 8.87 (active) |
| CC(C)CCCC(C)C1CCC2C3CC[C@H]4CC(=O)CC[C@]4(C)C3CC[C@]12C (stereo partly drawn) [euspeclibcmpd1405] | -0.338 (inactive) |
| CCCCCC(CC(O)=NO)C(=O)NC(C(=O)N1CCCC1CO)C(C)C (configuration not stated) [euspeclibcmpd1993] | 11.7 (active) |
| NCc1ccccc1CC(=O)NC1C(=O)N2C(C(=O)O)=C(CSc3nnnn3CC(=O)O)CSC12 (configuration not stated) [euspeclibcmpd506] | -0.382 (inactive) |
| CC(=O)NCCc1ccc(O)c(C2C(=O)C(=O)c3c(c(O)c4c(C(=O)O)c(C(=O)O)c(O)cc4c3O)C2=O)c1 (configuration not stated) [euspeclibcmpd1580] | -0.208 (inactive) |
| COC(=O)CCC(C)[C@H]1CCC2C3C(C[C@H](O)[C@@]21C)[C@@]1(C)CC[C@@H](O)C[C@H]1C[C@H]3O (stereo partly drawn) [euspeclibcmpd1539] | -0.423 (inactive) |
| CCO[C@@]1(C)C[C@H]1NC(=O)N[C@@H]1C[C@@H]1C(F)F | 0.985 (inactive) |
| CC(O)Cn1cnc2c1c(=O)n(C)c(=O)n2C (stereo not drawn) [euspeclibcmpd1230] | 0.0469 (inactive) |
